Hits are enriched below; roughly 0.54% of the tested compounds scored in any of these assays.
DUSP3 inh – VHR1 phosphatase inhibitors, primary screen, biochemical, absorbance, uHTS | hit rate 0.52% among 290,000 | recombinant VHR phosphatase, pNPP absorbance | AID 1654, 2009 | inhibition, % at 13.3 µM; in the data active means inhibition above about 50%
Target sequence (P51452 whole entry, looked up): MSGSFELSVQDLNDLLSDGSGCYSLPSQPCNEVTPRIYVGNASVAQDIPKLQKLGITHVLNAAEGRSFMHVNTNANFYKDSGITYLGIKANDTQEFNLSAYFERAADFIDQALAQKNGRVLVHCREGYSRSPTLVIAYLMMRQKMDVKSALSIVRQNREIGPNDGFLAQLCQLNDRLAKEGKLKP
Mtb RmlCD inh – M. tuberculosis RmlC/RmlD coupled enzyme inhibitors, primary screen, biochemical, compound mixtures, 384-well, from 1536-well plates; dTDP-4-dehydrorhamnose reductase (Mycobacterium tuberculosis (strain ATCC 25618 / H37Rv)) …; RmlC+RmlD coupled enzyme assay, percent inhibition; primary screen in compound mixtures; inhibition, % at 3.6 µM; hit rate 0.03% among 160,000; AID 1533, 2009; in the data active means inhibition mostly above about 34%, no sharp cut-off
Target sequence (P9WH09 whole entry, looked up): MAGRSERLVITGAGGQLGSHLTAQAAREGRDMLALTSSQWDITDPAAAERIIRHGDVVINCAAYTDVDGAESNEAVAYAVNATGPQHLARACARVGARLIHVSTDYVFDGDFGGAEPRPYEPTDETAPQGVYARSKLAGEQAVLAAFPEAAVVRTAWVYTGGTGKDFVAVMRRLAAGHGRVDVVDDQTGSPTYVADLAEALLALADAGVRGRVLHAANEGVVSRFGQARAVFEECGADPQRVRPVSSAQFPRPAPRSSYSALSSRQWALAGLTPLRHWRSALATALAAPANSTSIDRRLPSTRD
Target sequence (P9WH11 whole entry, looked up): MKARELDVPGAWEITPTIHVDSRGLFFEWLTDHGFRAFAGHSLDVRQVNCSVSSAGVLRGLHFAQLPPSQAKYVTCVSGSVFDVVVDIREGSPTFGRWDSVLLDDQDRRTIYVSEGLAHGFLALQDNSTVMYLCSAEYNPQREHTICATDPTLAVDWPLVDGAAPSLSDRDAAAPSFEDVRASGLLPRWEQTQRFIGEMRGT
Of the large screens only hits and unclear results are named; the others gave an inactive call.

Cc1cccc(-c2nc(CS(=O)CC(=O)N3CC(C)CC(C)C3)c(C)o2)c1 (stereo not drawn)	none (no result: Mtb RmlCD inh)
Cc1nn(C)cc1CN(C)C(=O)c1ccc(OC2CCN(Cc3ccccn3)CC2)cc1	none (no result: Mtb RmlCD inh)
COc1ccc2cc3cc(C(=O)NCCCN4CCOCC4)oc3nc2c1	Mtb RmlCD inh 51.0
CCOC(=O)C1=C(C)Nc2ccccc2N=C1NC(=O)Cc1ccc(OC)cc1	DUSP3 inh 51
COc1ccc(C2C(C#N)=C(N)Oc3cc(N)ccc32)cc1 (stereo not drawn)	DUSP3 inh 55.7 (no result: Mtb RmlCD inh)
O=C(Cc1ccccc1Cl)N/N=C/c1cccnc1	none (no result: Mtb RmlCD inh)
CCCNC(=O)Nc1cccc(NC(C)=O)c1	none
Cc1cc(OCC(=O)N2CCN(c3ccccn3)CC2)cc(C)c1Br	none (no result: Mtb RmlCD inh)
CCn1c(O)c(C#N)c(C)cc1=O	none
COc1ccc([N+](=O)[O-])cc1NC(=O)Cn1ccsc1=N	DUSP3 inh 51
O=C1Nc2ccccc2/C1=N/N=C/c1ccc(-c2ccc([N+](=O)[O-])cc2)o1	DUSP3 inh 54
C/C(=N/OC(=O)c1ccccc1Br)c1ccc(C)cc1	DUSP3 inh 52 (no result: Mtb RmlCD inh)
COC(=O)NCC12CC3CC(C1)CC(CNC(=O)OC)(C3)C2	none
O=C1Nc2ccccc2OCc2c1cccc2[N+](=O)[O-]	none (no result: Mtb RmlCD inh)
COc1ccc(NC(=O)CCCNC(=O)Cn2cnc3sc4c(c3c2=O)CCCC4)c(OC)c1	none (no result: Mtb RmlCD inh)
COc1ccc(C(=O)Nc2ccnn2C2CCN(C3CCC3)CC2)cc1	DUSP3 inh 52.5 (no result: Mtb RmlCD inh)
Cn1c(CNC2CCCCC2)c(C#N)c2ccccc21	none
CCN(CC)CCNC(=O)Cc1c(C(=O)O)n(CC)c2ccccc12	none (no result: Mtb RmlCD inh)
Cc1ccc(S(=O)(=O)Cc2cc(F)c([N+](=O)[O-])cc2[N+](=O)[O-])cc1	none (no result: Mtb RmlCD inh)
Cc1nc(-c2ccccn2)nc(N(C)c2ccccc2)c1Cl	none (no result: Mtb RmlCD inh)
CC(=O)Oc1cccc(N2C(=O)c3ccc(C(=O)O)cc3C2=O)c1	none
CCOC(=O)C1=C(C)Nc2ccccc2N=C1NC(=O)Cc1ccc(Br)cc1	none
Cc1ccc(NC(=O)c2ccccc2O)cc1	DUSP3 inh 54 (no result: Mtb RmlCD inh)
O=C(CSc1n[nH]c(-c2ccccc2O)n1)N1CCCc2ccccc21	DUSP3 inh 51.7
COc1ccc(Cl)cc1NC(=O)CN1CCCCCC1	none
O=C(/C=C/c1ccc(F)cc1)N1CC[C@@]2(O)CCCC[C@H]2C1	none (no result: Mtb RmlCD inh)
COc1ccc(C)cc1S(=O)(=O)NCCN1CCOCC1	none (no result: Mtb RmlCD inh)
CCN1CCCC1CNC(=O)Cn1cccc1C(=O)c1ccccc1C (stereo not drawn)	none
CC1CCCN(S(=O)(=O)c2ccc(S(=O)(=O)N3CCCN(Cc4ccccc4)C3)cc2)C1 (stereo not drawn)	DUSP3 inh 51.9 (no result: Mtb RmlCD inh)
Cc1ccc(-c2csc(NCCn3c(-c4ccncc4)nc4ccccc43)n2)cc1	none (no result: Mtb RmlCD inh)
O=S(=O)(NC1CCCC1)c1ccc(S(=O)(=O)N2CCN(c3ccccc3)CC2)cc1	none
Cc1nc(N2CCN(S(=O)(=O)c3ccccc3C#N)CC2)c2c(-c3cccs3)csc2n1	none
CC(/C=C1\SC(=S)N(NC(=O)c2ccc(C)cc2)C1=O)=C\c1ccccc1	none
COc1ccccc1CN1CC(C(=O)NCc2cc(F)cc(C(F)(F)F)c2)CCC1=O (stereo not drawn)	none (no result: Mtb RmlCD inh)
O=C(CSc1n[nH]c(-c2cccs2)n1)N1CCCc2ccccc21	none
CC1(C)NC(=O)N(CCCCOc2ccccc2[N+](=O)[O-])C1=O	none
CN(/N=C/c1ccc(-c2ccc([N+](=O)[O-])cc2)o1)c1ccccc1	none (no result: Mtb RmlCD inh)
COc1cccc(CNC(=O)c2ccc(CS(=O)(=O)Cc3ccc(C)cc3)o2)c1	none
O=[N+]([O-])c1ccn(-c2nc(-c3ccccc3)cc(C(F)(F)F)n2)n1	none
Cc1nn(-c2ccccc2)nc1C(N)=O	none
Cn1c(NN)nc2c1c(=O)n(Cc1ccccc1)c(=O)n2C	none (no result: Mtb RmlCD inh)
COc1ccc(Br)cc1S(=O)(=O)NCCN1CCOCC1	DUSP3 inh 57
COc1ccc(N)cc1NC(=O)CN1CCCC1	DUSP3 inh 58.9 (no result: Mtb RmlCD inh)
Cc1ccc(/C=C/C(=O)Nc2nccs2)o1	none
CC(=O)c1c(C)[nH]c(C(=O)N2CCN(c3ncccn3)CC2)c1C	none
COc1ccc(C(C)(C)C)cc1S(=O)(=O)n1ccnc1C	none
COc1cccc(CN(C(=O)/C=C/c2ccc(Cl)cc2)C2CCS(=O)(=O)C2)c1 (stereo not drawn)	DUSP3 inh 51
CCCc1n(CC)c2ccccc2[n+]1CC(O)COC1CCCCC1 (stereo not drawn)	none
Nc1nnc(-c2ccncc2)s1	none (no result: Mtb RmlCD inh)
O=c1c2ccccc2sn1-c1cc(S(=O)(=O)N2CCOCC2)ccc1N1CCOCC1	none (no result: Mtb RmlCD inh)
CC(C)N(Cc1cnn(C)c1)C(=O)c1ccc(OC2CCN(Cc3ccccn3)CC2)cc1	DUSP3 inh 56.8 (no result: Mtb RmlCD inh)
COc1cc(C)nc(-c2csc(C)n2)n1	none
CC(C)CC(C(=O)NC1CCCCC1)N(Cc1ccccc1)C(=O)c1snc(C(N)=O)c1N (stereo not drawn)	DUSP3 inh 58.5 (no result: Mtb RmlCD inh)
O=C1CCC(C(=O)N2CCCC(C(=O)c3ccc4ccccc4c3)C2)=NN1 (stereo not drawn)	DUSP3 inh 50 (no result: Mtb RmlCD inh)
CCOC(=O)Cc1cc(-c2ccc(F)cc2)nc2ccc3ccccc3c12	none (no result: Mtb RmlCD inh)
COc1ccc(NC(=O)CN2CCN(C3c4ccccc4-c4ccccc43)CC2)c(OC)c1	none
CCN(CC)CCNC(=O)c1ccc(NC(=O)C2CCN(c3ncnc4sc(C)c(C)c34)CC2)cc1	none (no result: Mtb RmlCD inh)
Cc1nn(C)c(C)c1S(=O)(=O)N(CC(=O)N1CCc2ccccc21)c1ccc(C(C)C)cc1	DUSP3 inh 50.3
Cc1ccc(-n2c(SCC(=O)Nc3cccc(S(=O)(=O)NC4=NCCCCC4)c3)nc3ccccc3c2=O)cc1C	DUSP3 inh 59.9
COc1ccc(N(CC(=O)N2CCc3ccccc32)S(=O)(=O)c2c(C)nn(C)c2C)cc1	none
CCCn1c(SCC(=O)Nc2cccc(S(=O)(=O)NC3=NCCCCC3)c2)nc2ccccc2c1=O	none
CCOc1ccccc1CN1CCNC(=O)C1CC(=O)NCCCn1cccn1 (stereo not drawn)	DUSP3 inh 51 (no result: Mtb RmlCD inh)
N#CC1=C(N)Oc2cc(N)ccc2C1c1ccc(Cl)cc1 (stereo not drawn)	none (no result: Mtb RmlCD inh)
Cc1ccc(/C=N/NC(=O)c2cccnc2)s1	none
COc1ccc(N=NC2=C(O)CC(C)(C)CC2=O)c(OC)c1	DUSP3 inh 53 (no result: Mtb RmlCD inh)
CCN1CCN(CCCNC(=O)c2cc3cc4ccc(OC)cc4nc3o2)CC1	DUSP3 inh 55.0
C/C(=N/OC(=O)c1ccc(C)cc1)c1cccs1	none
Cc1ccc(Cl)cc1N1CCN(C(=O)c2ccc3c(c2)CCN3S(C)(=O)=O)CC1	DUSP3 inh 57 (no result: Mtb RmlCD inh)
COc1ccc(C(=O)NNC(=O)CCC(=O)Nc2ccc(C)cc2C)cc1	none (no result: Mtb RmlCD inh)
Cc1cccc2c1ncc1c(=O)n(-c3ccccc3)[nH]c12	DUSP3 inh 57 (no result: Mtb RmlCD inh)
COc1cccc(CNC(=O)c2ccc(CS(=O)(=O)Cc3ccccc3C)o2)c1	DUSP3 inh 57.7 (no result: Mtb RmlCD inh)
CCC1(CC)Cc2ccccc2C2=C(C(=O)N3CCCCC3)C(=O)C(=O)N21	none
COc1ccc2cc3cc(C(=O)NCCCN4CCC(C)CC4)oc3nc2c1	none (no result: Mtb RmlCD inh)
Cc1cc(NC(=O)Cn2ccsc2=N)c([N+](=O)[O-])cc1C	none
COc1ccc(-c2nc(CS(=O)(=O)CC(=O)NCCCN3CCN(C)CC3)c(C)o2)cc1	DUSP3 inh 56.8 (no result: Mtb RmlCD inh)
O=C(O)c1ccc2c(c1)C(=O)N(c1cccc(-c3nc4ccccc4s3)c1)C2=O	DUSP3 inh 122.6
CC(NC(=O)c1cccc(S(=O)(=O)N2CCN(Cc3ccccc3)CC2)c1)c1ccc(Br)cc1 (stereo not drawn)	none (no result: Mtb RmlCD inh)
